Source: article PMC5540273 (PLoS ONE, 2017)

test system: CSNK1G3; conditions: concentration: 1 μM, replicates: in singlicate; n = 1
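Also: KINOMEscan kinase panel screen.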

Row | Structure (SMILES) | %Inh [%]
1 | CCc1nc(-c2cccc(C)c2)c(-c2ccncc2)s1 | 12
2 | COc1cc(OC)cc(-c2cc3cnc(N)nc3nc2NC(=O)NC(C)(C)C)c1 | 32
3 | Nc1ncnc2c1ncn2-c1cccc(F)c1 [SKF-97560] | 0
4 | COc1cc2ncn(-c3cc(OCc4ccncc4)c(C(N)=O)s3)c2cc1OC [GSK336313] | 30
5 | Fc1cccc(CSc2nnc(-c3ccc4c(c3)CCO4)o2)c1 | 0
6 | CCC(=O)c1c(-c2ccccc2)c2cc(Cl)ccc2c(=O)n1Cc1cc(S(C)(=O)=O)n(CCC(C)(C)O)n1 | 0
7 | CCn1c(-c2ccoc2)nc2cnccc21 [SB-733887] | 4
8 | CCc1ccc(-c2ccc3c(c2)-c2nn(C)cc2S(=O)(=O)N3C)cc1 | 0
9 | COc1ccc(-c2coc3ccc(-c4nnc(SCc5cccc(C#N)c5)o4)cc23)cc1 | 8
10 | COC(=O)c1c(-c2ccccc2)c2cc(C)ccc2c(=O)n1Cc1ccccc1 | 0
11 | Cl.NS(=O)(=O)c1cccc(Nc2cc(-c3ccc(F)cc3)n[nH]2)c1 [GW824645] | 0
12 | COC(=O)c1c(-c2ccccc2)c2cc(Br)ccc2c(=O)n1Cc1ccc(NC(=O)CCC(=O)O)cc1 | 0
13 | COc1ccc(CNC(=O)NC2CCN(c3ccnc(Nc4ccc(F)cc4)n3)C2)cc1 (centres unmarked) [GSK1379706] | 23
14 | CCS(=O)(=O)c1ccc(OC)c(Nc2ncc(-c3ccc(F)cc3)o2)c1.Cl [GW591947] | 8
